Results reported in PubChem BioAssay (NCATS).
Results filed as inconclusive are left out. Entries that show only a call come without a potency. A number with no mark means an inactive call. Active and inactive are the calls of the source. The call rests on the fitted dose curve; in most records, active means well fitted cell-killing curve with a large enough effect; inconclusive means small, poorly fitted or top-dose-only effect, or effect the other way; inactive means no such curve, though single readings can be large or run the other way.

Tests used:
[1] = Viability qHTS for spleen associated tyrosine kinase inhibitor (SYKi) naive MV4-11 cells (AID 1963823); further: nearly all actives have a fitted effect of over 40% in size
How it was run: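 Luminescence from CellTiter-Glo, developed 10 min at room temperature, gave viability of MV4-11 cells never exposed to SYK inhibitor. Cells (500/well) had been incubated with compounds for 72 hr under standard culture conditions.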

[2] = Viability qHTS for spleen associated tyrosine kinase inhibitor (SYKi) drug resistant MV4-11 cells (AID 1963824); further: nearly all actives have a fitted effect of over 35% in size
How it was run: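 SYK inhibitor-resistant MV4-11 AML cells, 500 per well, added to predispensed compounds and incubated 72 hr at 37 C, 5% CO2. Viability measured by CellTiter-Glo luminescence after 10 min at room temperature.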
Potency means the concentration at half of the fitted maximal effect.

SMILES | Potency [1] | Potency [2] | viability (% of control) [1] | viability, % of control [2]
CC1C2=CC(=O)OC2(O)CC2C1C(OC(=O)c1ccccc1)C(OC(=O)c1ccccc1)C1(O)C2(C)CCC(O)C1(C)C(=O)O (stereo unspecified) | inactive | inactive |  | 
CC(=O)N[C@H]1[C@H](O[C@H]2CC[C@@]3(C)C(CC[C@]4(C)C3CC=C3[C@@H]5CC(C)(C)CC[C@]5(C(=O)OC5OCC(O)C(O)C5O)CC[C@]34C)C2(C)C)O[C@H](COC2OC(C)C(O)C(OC3OC(C)C(O)C(O)C3O)C2O)[C@@H](O)[C@@H]1O (stereo partly specified) |  |  | 83.4% [at 9.25 µM] | 87% [at 9.25 µM]
CC(=O)NC1=NN(C(C)=O)C(C)(c2ccccc2)S1 (stereo unspecified) | 1.84 µM (active) | 2.59 µM (active) |  | 
Cc1nc2c(O)cccc2c(=O)[nH]1 | inactive | inactive |  | 
CC(C)C(NC(=O)c1ccc(O)cc1)C(=O)N1CCCC1C(=O)Nc1c(O)cccc1C(=O)O (stereo unspecified) | inactive | inactive |  | 
COC1CC(O[C@H]2CC[C@]3(C)C4CC[C@@]5(C)C(=O)[C@]4(CC[C@@H]3C2)CC[C@@H]5C2=CC(=O)OC2)OC(C)C1OC1OC(COC2OC(CO)C(O)C(O)C2O)C(O)C(O)C1O (stereo partly specified) | 1.1 µM (active) | 1.23 µM (active) |  | 
CC(=O)N[C@@H](Cc1c[nH]c2ccccc12)C(=O)N[C@@H](CCC(=O)O)C(=O)N[C@@H](Cc1cnc[nH]1)C(=O)N[C@@H](CC(=O)O)C(=O)Nc1ccc2c(C(F)(F)F)cc(=O)oc2c1 | inactive | inactive |  | 
COC(=O)[C@]1(C)CCC[C@@]2(C)[C@@H]3CC[C@@H]4C[C@@]3(CC[C@@H]21)C[C@H]4C(=O)O | inactive | inactive |  | 
OC[C@@]1(O)CO[C@H](OC[C@H]2O[C@@H](OCCc3ccccc3)[C@H](O)[C@@H](O)[C@@H]2O)[C@@H]1O | inactive | inactive |  | 
COc1ccc(C[C@H](N)C(=O)N[C@@H]2[C@H](O)[C@H](n3cnc4c(N(C)C)ncnc43)O[C@@H]2CO)cc1 | 0.184 µM (active) | 0.184 µM (active) |  | 
CC(=O)O[C@@H](C[C@@H]1C=C(C)C(=O)O1)[C@H](C)[C@H]1CCC2[C@@]3(C)CC[C@H](O[C@@H]4O[C@H](CO)[C@@H](O)[C@H](O)[C@H]4O[C@@H]4O[C@@H](C)[C@H](O)[C@@H](O)[C@H]4O)C(C)(C)C3CC[C@@]2(C)[C@@]12COC(=O)C2 (stereo partly specified) |  |  | 81.6% [at 9.25 µM] | 89.9% [at 9.25 µM]
C[C@@H]1[C@H]2[C@H](O[C@@H]3O[C@H](CO)[C@@H](O)[C@H](O)[C@H]3O)OC=C(C(=O)O)[C@H]2C[C@@H]1O | inactive | inactive |  | 
O=C(/C=C/c1ccccc1)OCC1=CC[C@@H]2C(C(=O)O)=CO[C@@H](O[C@@H]3O[C@H](CO)[C@@H](O)[C@H](O)[C@H]3O)[C@H]12 | inactive | inactive |  | 
C=C[C@H]1[C@H](O[C@@H]2O[C@H](CO)[C@@H](O)[C@H](O)[C@H]2O)OC=C(C(=O)OC)[C@H]1C/C=C(/C=O)[C@@H]1C(C(=O)OC)=CO[C@@H](O[C@@H]2O[C@H](CO)[C@@H](O)[C@H](O)[C@H]2O)[C@@H]1C=C | inactive | inactive |  | 
CC1=C[C@H]2[C@@H](CC1=O)[C@H](C)C[C@H](O)[C@H]2C(C)C | inactive | inactive |  | 
Fc1ccc(-c2nc(C3CCNCC3)sc2-c2ccnc(NC3CC3)n2)cc1 | 10.3 µM (active) | 11.6 µM (active) |  | 
C[C@@]1(C(=O)O)CCC[C@@]2(C)C3=CC[C@H]4C[C@@]3(CC[C@H]12)CC4(O)CO (stereo partly specified) | inactive | inactive |  | 
C=C1CC[C@@H]2[C@](C)(CO)[C@H](O)CC[C@@]2(C)[C@@H]1C/C=C1/C(=O)OC[C@H]1O | 2.63 µM (active) | 2.95 µM (active) |  | 
CN(C)CCOc1cc(NS(=O)(=O)c2c(Cl)cc(C(F)(F)F)cc2Cl)ccc1Cl | inactive | inactive |  | 
CC1OC(OC2C(CO)OC(OCC3OC(OC(=O)C45CCC(C)(C)CC4C4=CCC6C7(C)CCC(OC8OC(C(=O)O)C(O)C(OC9OC(CO)C(O)C(O)C9O)C8O)C(C)(C)C7CCC6(C)C4(C)CC5)C(O)C(O)C3O)C(O)C2O)C(O)C(O)C1O (stereo unspecified) |  |  | 92.6% [at 9.25 µM] | 105% [at 9.25 µM]
CC(C)[C@@H](c1ccc(C(F)(F)F)cc1CN(Cc1cc(C(F)(F)F)cc(C(F)(F)F)c1)c1nnn(C)n1)N1CCC(C(=O)O)CC1 | 16.4 µM (active) | 20.6 µM (active) |  | 
C=C1C(OC(C)=O)C(=O)C2C(C)(C)C(O)CCC2(C)C1CC(OC(C)=O)/C(C)=C/COC(C)=O (stereo unspecified) | inactive | inactive |  | 
OC[C@H]1O[C@@H](OCCc2ccccc2)[C@H](O[C@@H]2OC[C@@H](O)[C@H](O)[C@H]2O)[C@@H](O)[C@@H]1O | inactive | inactive |  | 
CC1(C(=O)Nc2ccc(F)nc2)CCCN1c1nc(Nc2cc(C3CC3)[nH]n2)c2cccn2n1 (stereo unspecified) | 1.46 µM (active) | 1.64 µM (active) |  | 

SMILES | Potency [1] | Potency [2] | viability (% of control) [1] | viability, % of control [2]
CC(=O)N1CCN(C(=O)Cc2ccc(Nc3ncc(F)c(Nc4ccc(C(=O)Nc5ccccc5Cl)cc4)n3)cc2)CC1 | 0.517 µM (active) | 0.517 µM (active) |  | 
COCc1c(Cl)ccc2c1CC[C@H]2c1ncc[nH]1 | inactive | inactive |  | 
C=CC1(C)C=C2C(=O)CC3C(C)(C)CCCC3(C(=O)O)C2(O)CC1 (stereo unspecified) | inactive | inactive |  | 
CC1CCC23COC(=O)C2=CC(O)CC3C1(C)CCC1=CC(=O)OC1O (stereo unspecified) | inactive | inactive |  | 
CC1(C)CC(NC(=O)C(=O)Nc2ccc(Br)cc2)CC(C)(C)N1 | 3.26 µM (active) | 2.59 µM (active) |  | 
COc1c(C)c(OCC(O)C(C)(C)O)cc2c1CNC2=O (stereo unspecified) | inactive | inactive |  | 
COc1ccc(C(O)C(C)OC2OC(CO)C(O)C(O)C2O)cc1 (stereo unspecified) | inactive | inactive |  | 
CC(CCC1(O)OC2CC3C4CCC5CC(O[C@@H]6O[C@H](CO)[C@@H](O)[C@H](O)[C@H]6O[C@@H]6OC[C@@H](O)[C@H](O)[C@H]6O)C(O)CC5(C)C4CCC3(C)C2C1C)CO[C@@H]1O[C@H](CO)[C@@H](O)[C@H](O)[C@H]1O (stereo partly specified) |  |  | 83.1% [at 9.25 µM] | 86.8% [at 9.25 µM]
COc1cc(/C=C/C(=O)OC[C@H]2O[C@@](CO)(O[C@H]3O[C@H](CO)[C@@H](O)[C@H](O)[C@H]3O)[C@@H](OC(=O)/C=C/c3ccc(O)c(OC)c3)[C@@H]2O)ccc1O | inactive | inactive |  | 
CC(/C=C/C1(O)C(C)(C)CC(O)CC1(C)O)OC1OC(CO)C(O)C(O)C1O (stereo unspecified) | inactive | inactive |  | 
CCC(C)/C=C(C)/C=C/C1=CC2=C(Cl)C(=O)C(C)(OC(C)=O)C(=O)C2=CN1CCCCC(N)C(=O)O (stereo unspecified) | inactive | inactive |  | 
N#Cc1cc(-c2n[nH]c(-c3ccncc3)n2)ccn1 | inactive | inactive |  | 
COc1cc(/C=C/C(=O)OC[C@H]2O[C@@H](OC3CC(C)=C(C(=O)O)C(C)(C)C3)[C@H](O)[C@@H](O)[C@@H]2O)cc(OC)c1O (stereo partly specified) | inactive | inactive |  | 
CC1(C)OC(=O)CC(O)C2(C)C1CC(=O)C1(C)C2C(O)CC2(C)C(c3ccoc3)OC(=O)C3OC321 (stereo unspecified) | inactive | inactive |  | 
COc1cc2nc(N3CCCC3)nc(NCCCCCN3CCCC3)c2cc1OC | 1.3 µM (active) | 2.59 µM (active) |  | 
CC(=O)OC[C@]12[C@@H](OC(=O)c3ccoc3)C[C@@H]3[C@@H](OC(C)=O)[C@]1(OC3(C)C)[C@@](C)(O)C[C@H](OC(=O)c1ccoc1)[C@@H]2OC(=O)c1ccoc1 | inactive | inactive |  | 
CN(C)c1cc2c(Nc3ccc4c(cnn4Cc4ccccc4)c3)ncnc2cn1 | 8.2 µM (active) | 9.2 µM (active) |  | 
C=Cc1ccc(O[C@@H]2O[C@H](CO[C@@H]3O[C@@H](C)[C@H](O)[C@@H](O)[C@H]3O)[C@@H](O)[C@H](O)[C@H]2O)cc1 | inactive | inactive |  | 
OC1C=C2C3CN(Cc4cc5c(cc43)OCO5)C2CC1O (stereo unspecified) | 5.17 µM (active) | 5.17 µM (active) |  | 
CC(=O)c1ccc2c(c1)C(O)C(C(C)(C)O)O2 (stereo unspecified) | inactive | inactive |  | 
CS(=O)(=O)c1ccc([C@@H](C[C@H]2CCC(=O)C2)C(=O)Nc2cnccn2)cc1Cl | 15.8 µM (active) | 15.8 µM (active) |  | 
COc1c(F)cccc1C(=O)N1C[C@@H](C)CC[C@H]1CNc1ccc(Br)cn1 | 9.2 µM (active) | 9.2 µM (active) |  | 
C=C1C(=O)O[C@@H]2[C@H]1CC[C@H](C)C(CCC(=O)O)C2(C)O (stereo partly specified) | 5.8 µM (active) | 2.31 µM (active) |  | 
CC(C)=CCC[C@](C)(O[C@@H]1O[C@H](CO)[C@@H](O)[C@H](O)[C@H]1O)[C@H]1CC[C@]2(C)[C@@H]1[C@H](O)CC1[C@@]3(C)CC[C@H](O)C(C)(C)C3[C@@H](O[C@@H]3O[C@H](CO)[C@@H](O)[C@H](O)[C@H]3O[C@@H]3O[C@@H](C)[C@H](O)[C@@H](O)[C@H]3O)C[C@]12C (stereo partly specified) |  |  | 90.7% [at 9.25 µM] | 105% [at 9.25 µM]
